Screening data (PubChem BioAssay)
Sampled rows, rich in hits. Any-hit rate of the full collection: about 3.2%.
NTR1 ag: agonists of human neurotensin receptor NTR1; NTR1-U2OS beta-arrestin-GFP spot imaging, agonist mode; 0.17% of 330,000 active; AID 493036; P30989; activation, % at 20 µM;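 active = activation at or above 40% of the spot to cytoplasm intensity ratio, with at least 20 cells analyzed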
AHR activator: activates the human aryl hydrocarbon receptor. AHR-responsive luciferase reporter cells, luminescence. 2.5% of 320,000 active. P35869. activation, % at 5 µM. AID 2796; in the data active = activation above about 47%
Target sequence (P35869 whole entry, looked up): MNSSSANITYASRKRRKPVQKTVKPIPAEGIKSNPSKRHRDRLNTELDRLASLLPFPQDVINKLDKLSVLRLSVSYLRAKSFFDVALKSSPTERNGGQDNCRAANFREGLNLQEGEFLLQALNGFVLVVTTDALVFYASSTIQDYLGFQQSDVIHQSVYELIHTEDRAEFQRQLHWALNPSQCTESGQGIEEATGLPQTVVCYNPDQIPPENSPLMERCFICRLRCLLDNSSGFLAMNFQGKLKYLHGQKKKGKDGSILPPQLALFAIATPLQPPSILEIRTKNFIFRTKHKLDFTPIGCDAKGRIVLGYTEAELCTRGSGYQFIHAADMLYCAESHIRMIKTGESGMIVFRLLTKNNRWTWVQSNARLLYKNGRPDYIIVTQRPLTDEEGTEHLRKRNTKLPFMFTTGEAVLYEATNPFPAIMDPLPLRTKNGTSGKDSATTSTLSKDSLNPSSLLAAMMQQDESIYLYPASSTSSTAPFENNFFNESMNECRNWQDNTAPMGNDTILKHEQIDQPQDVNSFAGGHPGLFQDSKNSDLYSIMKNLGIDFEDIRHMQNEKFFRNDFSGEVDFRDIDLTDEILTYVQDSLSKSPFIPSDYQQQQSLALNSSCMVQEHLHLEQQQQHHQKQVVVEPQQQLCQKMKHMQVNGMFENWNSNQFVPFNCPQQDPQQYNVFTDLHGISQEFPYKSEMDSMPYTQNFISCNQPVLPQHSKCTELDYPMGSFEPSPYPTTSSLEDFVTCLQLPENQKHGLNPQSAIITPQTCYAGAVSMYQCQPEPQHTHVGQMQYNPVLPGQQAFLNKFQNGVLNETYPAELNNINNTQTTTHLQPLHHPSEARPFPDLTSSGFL
A3G deaminase: blocks human APOBEC3G single-stranded DNA deamination; Q9HC16; recombinant A3G, ssDNA deamination FAM/TAMRA fluorescence; 0.28% of 330,000 active; inhibition, % at 20 µM;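 active = inhibition of at least 40% at 20 µM, with no more than 30% in the related APOBEC3A deaminase screen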
A3A deaminase: inhibitors of human APOBEC3A DNA deaminase | 0.41% of 330,000 active | inhibition, % at 20 µM | recombinant A3A, FAM/TAMRA ssDNA deamination fluorescence | AID 493011;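 active = at least 40% inhibition at 20 µM here, with at most 30% in a related deaminase screen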
Of the large screens only hits and unclear results are named; the others gave an inactive call.

CCOC(=O)c1c(NCc2ccccc2)n[nH]c1C	AHR activator 48
O=C(Nc1nccs1)c1ccccc1Br	none
COC(=O)c1[nH]c2cc(C)ccc2c1NC(=O)CN1CCN(c2ccccc2OC)CC1	none
COc1ccccc1OCc1cc(C(=O)N(C)CCC2CCCCO2)no1 (stereo not drawn)	AHR activator 53
CCOc1ccccc1NC(=O)NC(=O)N(C)S(=O)(=O)c1ccc(C)cc1	AHR activator 64
COc1cccc(/C=N/NC(=O)c2cc3c(OC)cccc3[nH]2)c1OC	AHR activator 54
Cc1ccc(OCCC(=O)OC(C)C(=O)Nc2c(C)n(C)n(-c3ccccc3)c2=O)cc1 (stereo not drawn)	none
Cc1ccc(/C=N/NC(=O)c2ccoc2C)s1	AHR activator 56
O/N=C/c1cc(Br)cc(Br)c1OCc1ccccc1	AHR activator 64
O=C1CC(c2ccccc2)=Nc2ccccc2N1	AHR activator 75
CCc1nc2oc3ccccc3c(=O)c2c(=O)n1CCOC	none
CCCCn1cnc2cc(C)c(C)cc21	none
COc1cccc(C(=O)Nc2ccc(NC(=O)C3C4C=CC(C4)C3C(=O)O)cc2)c1 (stereo not drawn)	AHR activator 73
C=CCNc1nc(NCCO)nc(N2CCCC2)n1	AHR activator 65
Cc1ccc(/C=N/n2c(C)n[nH]c2=S)o1	none
Cc1ccc(-n2c(C(C)C)nc3oc4ccccc4c(=O)c3c2=O)cc1	AHR activator 75
O=c1c(-c2ccco2)[n+]([O-])c2ccccc2n1OCc1c(F)cccc1F	AHR activator 49
CC1=NN(c2ccccc2)C(=O)/C1=C/c1ccc(Cl)cc1	none (no result: AHR activator)
COc1ccc(CCNC(=O)CC2Nc3ccccc3NC2=O)cc1OC (stereo not drawn)	none
COc1ccc(N(CCCN2C(=O)c3cccc4cccc(c34)C2=O)C(=O)c2ccncc2)cc1	AHR activator 76
O=C(NNC(=O)c1ccccc1F)c1ccc(-c2ccc(Cl)cc2)o1	AHR activator 68
O=C(Cn1c(=S)[nH]c2ccccc2c1=O)NCCc1ccccc1	AHR activator 79
O=CN1Cc2[nH]c3ccccc3c2N(c2ccc(Cl)cc2)C1=O	AHR activator 65
O=C(Nc1ccc2c(c1)OCCO2)c1cc(-c2ccccc2)nc2ccccc12	none
Cc1ccc(C(=O)Nc2ccccc2Oc2ccccc2)cc1[N+](=O)[O-]	AHR activator 74
Cc1cc(=O)[nH]c(/N=C(\N)Nc2ccc(SC(F)F)cc2)n1	AHR activator 68
COc1ccccc1C(=O)Nc1nc(C)cc(C)n1	none
CCn1ncc(Br)c1C(=O)Nc1ccc(C(C)C)cc1	AHR activator 77
Cc1ccc(N=Nc2c(C)[nH]n(C(N)=S)c2=O)cc1	AHR activator 51
CCn1c(SCC(=O)c2ccc3ccccc3c2)nnc1-c1ccco1	AHR activator 78
CCCCn1c(N)c(N(CC(C)C)C(=O)CCCc2nc3ccccc3c(=O)[nH]2)c(=O)[nH]c1=O	none
O=[N+]([O-])c1ccc(Oc2cccc(F)c2)c2ccncc12	AHR activator 55.0
O=[N+]([O-])c1ccc(C[n+]2cccc3ccc4cccnc4c32)cc1	none
COc1ccc(C(=O)c2c3ccc(C(F)(F)F)cc3[n+]([O-])n2CCCN)cc1	AHR activator 65
O/N=C(\c1ccc(Cl)cc1)c1ncc(C(F)(F)F)cc1Cl	AHR activator 79.0
O=C(N/N=C/c1c[nH]c2ccccc12)c1cccc(O)c1	none
CC(C)NC(=S)N/N=C/c1c[nH]c2ccccc12	AHR activator 129
Cc1ccc(NC(=O)Nc2ccc3c(c2)OCO3)nc1	none
O=C(Nc1ccccc1)Nc1cccc2cccnc12	AHR activator 71
O=C(N/N=C/c1c[nH]c2ccccc12)c1ccn(Cc2ccc(Cl)cc2Cl)n1	AHR activator 50
CC12CC3(C)CC(C)(C1)CC(C(=O)NC(=S)N1CCCC1)(C2)C3	none
CCOC(=O)[C@H]1[C@H]2COc3ccc(Br)cc3[C@@H]2N2C(=O)CN(Cc3ccc(F)cc3)C(=O)[C@@]12C	none
c1ccc2oc(-c3csc(N4CCOCC4)n3)cc2c1	none
COc1cccc(Nc2nc(-c3ccccc3)nc3ccccc23)c1	AHR activator 54
Cc1cccc(-c2n[nH]c(=S)n2/N=C/c2ccc(C)s2)c1	none
Cc1cc(-c2ccccc2)nc(Cl)c1C#N	AHR activator 76
Cc1ccc(C(C)(C)C)c(OCCCn2ccnc2)c1	AHR activator 48
CCc1noc(C)c1C(=O)NC1CC(C)(C)Cc2c1cnn2-c1ccccc1 (stereo not drawn)	none
Nc1ccc(-c2nc3c(Cl)c(N)ccc3[nH]2)cc1	AHR activator 60
O=C(O)c1cc(N/N=C/c2c[nH]c3ccccc23)ccc1Cl	AHR activator 58
O=C1CNCc2[nH]c3ccccc3c2N1c1ccccc1	AHR activator 54
CCOc1ccc(-c2nc(=S)[nH][nH]2)cc1	none
CCOC(=O)N1CCC(N2CC34C=CC(O3)C(C(=O)Nc3ccc(C)cc3)C4C2=O)CC1 (stereo not drawn)	AHR activator 77
COc1ccc(N2CSC3=C(C#N)C(c4cccc(OC)c4OC)CC(=O)N3C2)cc1 (stereo not drawn)	none
CC(=O)c1sccc1NC(=O)CC(C)(C)CC(=O)O	none
O=c1c(-c2ccco2)[n+]([O-])c2ccccc2n1OCc1ccccc1F	none
O=S(=O)(NNc1ncc(C(F)(F)F)cc1Cl)c1ccccc1	AHR activator 69
CCc1c(C)nc(SCc2ccccn2)[nH]c1=O	none
COc1cc(/C=C2/NC(=O)NC2=O)cc(Br)c1OCc1cccc(C(=O)O)c1	none
CCOC(=O)c1c(NC(=O)Cn2cnc([N+](=O)[O-])n2)sc(C)c1C	none
COc1ccc(Cc2nnc(NC(=O)c3ccccc3Cl)s2)cc1OC	none
CCOc1ccc(NC(=O)CN(C)C(=O)c2cc3c(s2)CCC(C)C3)cc1OCC (stereo not drawn)	none
O=C1C2CCCN2C(c2ccccc2F)N1c1ccc(Cl)cc1 (stereo not drawn)	AHR activator 52
CC(=O)Nc1ccc(NC(=O)c2ccc([N+](=O)[O-])cc2Cl)cc1	none
Oc1ccc(Cl)cc1-c1cc(-c2ccco2)[nH]n1	AHR activator 47.2
Cc1cccn2cc(-c3ccc(Cl)cc3)nc12	AHR activator 71.1
NS(=O)(=O)c1ccc(CNC(=O)Cc2c(F)cccc2Cl)cc1	none
O=C(Nc1cccc(-n2cnnn2)c1)c1ccncc1	none
O=C(Nc1cc(Cl)ccc1-n1cncn1)c1cc(F)c(F)c(F)c1F	AHR activator 56
CCOC(=O)c1ccc(N[C@@H]2CCN3C(=O)c4ccccc4[C@@H]3C[C@H]2O)cc1	none (no result: AHR activator)
COc1ccc(CCN2CC(C(=O)N3CCC(O)(c4ccccc4)CC3)CCC2=O)cc1 (stereo not drawn)	none
COc1cccc(/C=N/Nc2nc(Nc3ccccc3)nc(-n3nc(C)cc3C)n2)c1O	AHR activator 60
COc1cc(/C=C/C(=O)OCC(=O)Nc2c(C)n(C)n(-c3ccccc3)c2=O)ccc1O	none
CC1(C)CC(NC(=O)c2cc(S(=O)(=O)N3CCOCC3)ccc2Cl)CC(C)(C)N1	none
COc1cc(NC(=O)C2C3C=CC(C3)C2C(=O)O)ccc1NC(=O)c1ccccc1 (stereo not drawn)	AHR activator 56
CCc1ccc(NC(=O)c2cccnc2)cc1	AHR activator 54
Cc1noc(C)c1NC(=O)N(C)C[C@H]1Oc2ccc(NC(=O)Nc3ccc4c(c3)OCO4)cc2C(=O)N([C@H](C)CO)C[C@@H]1C	none
COc1cc(/C=C2/C(=N)N3N=C(CC(=O)N4CCOCC4)SC3=NC2=O)ccc1OCc1ccc(F)cc1	none
CCCCc1ccc(Nc2nc(CCC)cc(=O)[nH]2)cc1	none
CCOc1ccc(C(C)NC(=S)NC2CCCCC2)cc1OCC (stereo not drawn)	none
O=C(Nc1cccc2cccnc12)c1ccccc1Cl	none
Cc1ccc(OCCCCn2ccnc2)c([N+](=O)[O-])c1	AHR activator 61
